High-throughput results: PubChem BioAssay, National Center for Advancing Translational Sciences (NCATS)
TRHR agonist: qHTS for Small Molecule Agonists and Allosteric Enhancers of Human TRH Receptor: Primary Screen for Agonists | Thyrotropin-releasing hormone receptor (Homo sapiens), P34981 | TRHR cells, calcium flux fluo-8, FDSS agonist mode | activation, % at 2 µM | actives 0.18% (n = 360,000); in the data active means activation above about 30%; further: 0% is about no effect
Target sequence (P34981 whole entry, looked up): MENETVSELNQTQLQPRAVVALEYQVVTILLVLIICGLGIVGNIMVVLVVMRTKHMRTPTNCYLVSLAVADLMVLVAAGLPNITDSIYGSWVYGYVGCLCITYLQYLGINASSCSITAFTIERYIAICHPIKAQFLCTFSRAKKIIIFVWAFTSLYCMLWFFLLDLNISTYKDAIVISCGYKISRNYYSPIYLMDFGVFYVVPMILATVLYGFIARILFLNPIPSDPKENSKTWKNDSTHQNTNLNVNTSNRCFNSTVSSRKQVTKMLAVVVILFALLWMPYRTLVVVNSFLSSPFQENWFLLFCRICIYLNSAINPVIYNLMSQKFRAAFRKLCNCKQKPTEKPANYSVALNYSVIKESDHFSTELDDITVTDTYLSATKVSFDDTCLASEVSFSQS
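Steps: seed TRHR cells overnight; add fluo-8 no-wash Ca dye, RT 30 min–1.5 h; record 10 s baseline; pin-transfer compounds; monitor fluorescence 1 cycle/s for the agonist window. Calcium increases flag candidate agonists.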
TRHR PAM: qHTS for Small Molecule Agonists and Allosteric Enhancers of Human TRH Receptor: Primary Screen for Enhancers; Thyrotropin-releasing hormone receptor (Homo sapiens), P34981; TRHR cells, fluo-8 calcium fluorescence, EC20 TRH enhancement; enhancement, % at 2 µM; actives 0.66% (n = 360,000); in the data active means enhancement above about 30%; further: 0% is about no effect
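Enhancer read-out: after compound pinning and an initial kinetic agonist-mode read, an EC20 of TRH (10 nM final) was injected and fluo-8 calcium signal (Ex 480/Em 530) followed at 1 s/cycle for 100 cycles in TRHR-expressing cells.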
GLP1R cytotox: qHTS of GLP-1 Receptor Inverse Agonists: Cytotox Screen | HEK293 cAMP-luciferase reporter cells, luminescence, 24 h | Potency, µM (doses to about 38.3 µM), inactives show top-dose activity change, negative = inhibition, actives largely listed as inhibitors | actives 0.13% (n = 410,000) | AID 624418, 2012;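 further: loss of luciferase light is scored as toxicity; potency means the concentration at half of the fitted maximal effect; on the % scale 0 is the no-effect control and ±100 the full control effect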
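Cells in DMEM/10% Nu serum/1% pen-strep, 1536-well format. Pre-incubated 12 h, dosed with 23 nL compound, incubated a further 24 h. Luciferase detection, 12 min at room temp, luminescence.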
PTHR1 ag: qHTS for PTHR1 Agonists: Primary Screen; HEK293 GP2 PTHR1 cells, GloSensor cAMP luminescence, 1 h; Potency, µM (highest dose often 115 µM), inactives show at the top dose activation, actives largely listed as activators; actives 0.075% (n = 410,000); further: potency means the concentration at half of the fitted maximal effect; nearly all actives have a fitted effect of over 55% in size
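HEK-293-derived GP2 cells expressing PTHR1 and a GloSensor cAMP reporter, 3,000/well, plated overnight, given luciferin plus IBMX (each 0.5 mM as added) for 1 h at 37 °C, then compound for 1 h at 37 °C. Luminescence was read after 15 min at room temperature.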
GLP-1R inv ag: qHTS of GLP-1 Receptor Inverse Agonists (Inhibition Mode); Potency, µM (highest dose often 38.3 µM), for the others: at the top dose activity change, negative = inhibition, usual class: inhibitors; Glucagon-like peptide 1 receptor (Homo sapiens), P43220; AID 624417, 2012; actives 1.6% (n = 410,000); HEK293 GLP-1R CRE-luciferase, luminescence, 24 h; GLP-1R form is constitutively active; further: potency means the concentration at half of the fitted maximal effect; on the % scale 0 is the no-effect control and ±100 the full control effect; nearly all actives have a fitted effect of over 55% in size
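HEK293 cells stably co-expressing a cAMP-responsive luciferase reporter and constitutively active GLP-1R were seeded, incubated 12 h, then exposed to compounds for 24 h at 37 C. Luminescence was read 12 min after detection reagent; inverse agonists lower signal.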
GLP-1R agonist: qHTS of GLP-1 Receptor Agonists | AID 624172, 2012 | actives 0.007% (n = 380,000) | Potency, µM (highest dose often 45.6 µM), for inactives: top-dose activation, most hits filed as activators | HEK293 GLP-1R CRE-luciferase, luminescence, 4-6 h; cells express a hypersensitive GLP-1R form | Glucagon-like peptide 1 receptor (Homo sapiens), P43220; further: potency means the concentration at half of the fitted maximal effect; % of control where 0% means no effect
* marks the source's active call; other numbers are inactive results; [ ] = dose if it differs, or a comment. Shown are actives, neighbours in structure and some others; about 2.4% of the full set was active somewhere. Unless noted, the call rests on the fitted dose curve; in most records, active means well fitted curve in the direction sought with a large enough effect; inconclusive means small, poorly fitted or top-dose-only effect, or another doubt; inactive means no such curve, though single readings can be large; an effect the other way counts as inactive or inconclusive.

How did Nc1ccc2nc(CCc3ccccc3)[nH]c2c1 do in these assays?
TRHR agonist: 0; TRHR PAM: 5; GLP1R cytotox: 6%[1.53 µM]; PTHR1 ag: inactive; GLP-1R inv ag: 1%; GLP-1R agonist: 19%

Results for Cc1ccc(CSc2ncnc3c2cnn3Cc2ccccc2)cc1C ?
TRHR agonist: 0; TRHR PAM: -4; GLP1R cytotox: -10%; PTHR1 ag: -10%[57.5 µM]; GLP-1R inv ag: 0%; GLP-1R agonist: -10%

What do the screens show for `COc1cc(CN2CCN(c3ccccc3F)CC2)c([N+](=O)[O-])cc1OC`?
TRHR agonist: 0; TRHR PAM: 1; GLP1R cytotox: -20%; PTHR1 ag: inactive; GLP-1R inv ag: 15%; GLP-1R agonist: 0%

How did Cc1ccc(CNC(=O)C2CC3Cn4c(nc5cc(C)c(C)cc54)C3N2C)o1 (stereo not given) do in these assays?
TRHR agonist: 0; TRHR PAM: -3; GLP1R cytotox: 2%; PTHR1 ag: inactive; GLP-1R inv ag: 20%; GLP-1R agonist: 3%

What do the screens show for `CC(C)c1ccc(NC(=O)c2cc(S(=O)(=O)N(C)C3CCCCC3)ccc2F)cc1`?
TRHR agonist: 0; TRHR PAM: 8; GLP1R cytotox: 5%; PTHR1 ag: -18%; GLP-1R inv ag: 10µM*

How did COc1ccc(C)cc1NC(=O)CCCN1C(=O)C(c2ccccc2)Oc2cccnc21 (stereo not given) do in these assays?
TRHR agonist: 1; TRHR PAM: -4; GLP1R cytotox: 0%; PTHR1 ag: -25%; GLP-1R inv ag: 10µM*; GLP-1R agonist: 29%

How did CO/N=C(/CNC(=O)c1cccc(Cl)c1)c1ccc(Cl)cc1 do in these assays?
TRHR agonist: 0; TRHR PAM: -4; GLP1R cytotox: 28%; PTHR1 ag: inactive; GLP-1R inv ag: 11µM*; GLP-1R agonist: 1%

Results for CN(C(=O)c1ccc(Br)cc1)C1CCS(=O)(=O)C1 (stereo not given) ?
TRHR agonist: -1; TRHR PAM: -1; GLP1R cytotox: 1%; PTHR1 ag: inactive; GLP-1R inv ag: 30%; GLP-1R agonist: 11%

Results for Cc1ccc2nc(/C(C#N)=C/c3ccc(-c4ccc(F)cc4F)o3)[nH]c2c1 ?
TRHR agonist: 52*; TRHR PAM: -4; GLP1R cytotox: 3%; PTHR1 ag: inactive; GLP-1R inv ag: -1%

How did COc1cc2oc(=O)ccc2cc1[C@@H](O)[C@@H]1OC(C)(C)OC1(C)C do in these assays?
TRHR agonist: -1; TRHR PAM: -1; GLP1R cytotox: -33%; PTHR1 ag: -21%; GLP-1R inv ag: 13%; GLP-1R agonist: -2%

What do the screens show for `CCCN1C(C(=O)c2ccccc2)=C(OC(=O)c2ccc(C)cc2)c2ccccc2S1(=O)=O`?
TRHR agonist: 1; TRHR PAM: -3; GLP1R cytotox: -3%; PTHR1 ag: -8%; GLP-1R inv ag: inconclusive

How did Cc1ccc(CNC(=O)C(C)n2nc(C)c3sc4ccccc4c3c2=O)cc1 (stereo not given) do in these assays?
TRHR agonist: -1; TRHR PAM: 13; GLP1R cytotox: -8%; PTHR1 ag: 45µM*; GLP-1R inv ag: -10%

What do the screens show for `COc1ccc(-c2nc3cnccn3c2Nc2ccc3c(c2)OCO3)cc1`?
TRHR agonist: -1; TRHR PAM: 7; GLP1R cytotox: -20%; PTHR1 ag: -10%; GLP-1R inv ag: -29%; GLP-1R agonist: 23%

How did CCOC(=O)N1CCN(C(=O)c2ccc(NS(=O)(=O)c3ccc(F)cc3)cc2)CC1 do in these assays?
TRHR agonist: 1; TRHR PAM: 4; GLP1R cytotox: 3%; PTHR1 ag: -2%; GLP-1R inv ag: 4%; GLP-1R agonist: -6%

How did CC1CCN(C(=O)CCc2nc3cc(S(=O)(=O)N(C)C)ccc3n2C)CC1 do in these assays?
TRHR agonist: 0; TRHR PAM: -1; GLP1R cytotox: 1%; PTHR1 ag: -1%[57.5 µM]; GLP-1R inv ag: 8%; GLP-1R agonist: -2%

What do the screens show for `CC(C)N(Cc1nc(-c2ccc(Cl)cc2)no1)C(=O)c1ccc(C(C)(C)C)cc1`?
TRHR agonist: 0; TRHR PAM: -4; GLP1R cytotox: 8%; PTHR1 ag: -36%; GLP-1R inv ag: -7%; GLP-1R agonist: -3%

Results for COc1cc(/C=N/NS(=O)(=O)c2ccc(C)cc2)ccc1OCc1ccc(C(=O)O)cc1 ?
TRHR agonist: 0; TRHR PAM: 0; GLP1R cytotox: -10%; PTHR1 ag: -30%; GLP-1R inv ag: 2.8µM*; GLP-1R agonist: -8%

Results for CCN(CC)S(=O)(=O)c1ccc2oc(SCC(=O)NC3CC3)nc2c1 ?
TRHR agonist: 0; TRHR PAM: -7; GLP1R cytotox: 18%; PTHR1 ag: -13%; GLP-1R inv ag: 1%; GLP-1R agonist: -7%

What do the screens show for `NC(=O)c1oc2ccccc2c1NC(=O)C1CCCCC1`?
TRHR agonist: 0; TRHR PAM: 38*; GLP1R cytotox: -2%; PTHR1 ag: -4%; GLP-1R inv ag: -8%; GLP-1R agonist: 8%

Results for O=C(O)c1cccc(CSc2nnc(Cc3ccccc3)o2)c1 ?
TRHR agonist: 0; TRHR PAM: -3; GLP1R cytotox: 2%; PTHR1 ag: -5%; GLP-1R inv ag: -1%; GLP-1R agonist: 2%

What do the screens show for `CCOC(=O)c1ccccc1NC(=O)COC(=O)C(CC(C)C)NC(N)=O` (stereo not given)?
TRHR agonist: -1; TRHR PAM: 41*; GLP1R cytotox: 0%; PTHR1 ag: inactive; GLP-1R inv ag: 6%; GLP-1R agonist: -6%

What do the screens show for `CC(C)C[C@H](NC(=O)OC(C)(C)C)c1nnc(SCc2ccccc2)o1`?
TRHR agonist: 0; TRHR PAM: 5; GLP1R cytotox: 2%; PTHR1 ag: -5%[57.5 µM]; GLP-1R inv ag: 8.9µM*; GLP-1R agonist: 0%

How did CSc1ncc(Cl)c(C(=O)Nc2c(C(=O)c3ccc(Cl)cc3)oc3ccccc23)n1 do in these assays?
TRHR agonist: 0; TRHR PAM: 47*; GLP1R cytotox: -7%; PTHR1 ag: -42%; GLP-1R inv ag: 18%
